High-throughput results from PubChem.
An excerpt weighted towards active compounds, which were near 3.8% of everything screened.
proKLK7 act – proKLK7 (human) activation, primary screen | hit rate 0.9% among 370,000 | purified proKLK7, EDANS-DABCYL substrate fluorescence; 100% is mature enzyme control, 0% vehicle | AID 652039 | P49862 | activation, % at 7 µM;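 active = activation above the mean of all tested compounds plus 3 SD, computed per campaign excluding outliers beyond control limits, cut at about 13% in these data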
Target sequence (P49862 whole entry, looked up): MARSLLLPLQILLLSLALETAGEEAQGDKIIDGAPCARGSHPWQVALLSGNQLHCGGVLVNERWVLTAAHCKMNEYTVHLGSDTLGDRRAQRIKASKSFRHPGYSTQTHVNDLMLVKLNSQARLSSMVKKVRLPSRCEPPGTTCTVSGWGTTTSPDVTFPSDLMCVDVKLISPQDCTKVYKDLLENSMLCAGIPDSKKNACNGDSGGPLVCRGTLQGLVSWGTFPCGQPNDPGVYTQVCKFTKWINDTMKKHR
rRNA inh HTS – inhibitors of bacterial rRNA selective over humanized ribosomes. E. coli WT GFP vs humanized-ribosome RFP mutants, fluorescence, 24 h; stronger effect = lower value; DMSO median 0, no signal -100. GFP signal change (wild-type ribosome), % (concentration not given with the values). hit rate 1.6% among 350,000. AID 720706;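 active = significant combined selectivity score with lowered wild-type GFP, culture density cut under 30%, mutant RFP and density less affected; inactive = any of these conditions unmet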
FGF22 binding – shifts melting point of recombinant human FGF22; Q9HCT0; recombinant FGF22 thermal shift, SYPRO orange fluorescence; percent of sucrose octasulfate shift, DMSO zero; activity (Tm shift, normalised), % at 9.99 µM; hit rate 1.5% among 340,000; AID 651658;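 active = mean Tm shift, scaled 0 neutral to 100 positive control, at about 1.3% or above, every replicate too, limit read from the data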
Target sequence (Q9HCT0 whole entry, looked up): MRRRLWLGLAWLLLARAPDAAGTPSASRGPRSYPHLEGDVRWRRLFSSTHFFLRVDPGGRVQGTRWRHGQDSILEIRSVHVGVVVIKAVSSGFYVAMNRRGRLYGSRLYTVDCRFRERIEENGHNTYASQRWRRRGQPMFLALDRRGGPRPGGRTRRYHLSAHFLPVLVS
ADAM10 inh – inhibits human ADAM10 | hit rate 0.62% among 370,000 | inhibition, % at 7 µM | AID 720582 | O14672 | recombinant ADAM10, EDANS/DABCYL FRET peptide cleavage, 3 h;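 active = inhibition above a per-campaign cutoff equal to the mean of compounds falling between control-based bounds plus 3 SD, cut at about 20% in these data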;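 also: 0% = DMSO wells while the 100% control is not disclosed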
ADAM17 inh – inhibitors of human ADAM17; inhibition, % at 6.95 µM; hit rate 0.83% among 370,000; P78536; recombinant ADAM17, EDANS/DABCYL FRET peptide cleavage; AID 720648;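 active = inhibition above the mean of compounds lying between control limits plus 3 SD, set per campaign, cut at about 8.5% in these data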;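 also: 0% = DMSO-only wells as the low control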
* hit, by the source's call; / = no result shown.

SMILES | proKLK7 act | rRNA inh HTS | FGF22 binding | ADAM10 inh | ADAM17 inh
COc1ccc(C2=NS(=O)(=O)N(C)C(C(=O)NC3CCCC3)=C2)cc1OC | 0 | -4 | 0 | -8 | 3
COc1ccc2c3c([nH]c2c1)[C@@H](CO)N(C(=O)NC(C)C)CC31CN(C(=O)C2CCCCC2)C1 | / | -3 | 0 | / | /
O=C(c1ccc2c(c1)CCN2S(=O)(=O)c1ccccc1)N1CCN(c2ccccc2F)CC1 | 0 | -22* | 0 | -4 | -5
COc1ccc(-c2csc(NC(=O)c3ccc(OCC(=O)N4CCOCC4)c(OC)c3)n2)cc1OC | 0 | -34 | 44* | 3 | 1
COc1cccc(C(=O)N[C@H](C(=O)N2CCC[C@H]2C(=O)NCCc2ccccc2Cl)c2ccccc2)c1 | 1 | -34* | 0 | -3 | -2
COc1cccc(NC(=O)N2[C@@H]3CNC[C@H]2C3c2ccc(/C=C/c3ccccc3)cc2)c1 (some centres undefined) | / | -55 | / | / | /
C=CCc1cccc2cc(C(=O)Nc3ccccc3C(=O)O)c(=O)oc12 | 0 | 3 | 43* | -7 | -5
CN(C)c1cc[n+](/C(C(=S)Nc2ccc(SC(F)F)cc2)=C(/[O-])c2ccccc2)cc1 | 0 | -19* | 0 | 3 | -2
COc1cccc(-c2cnc3c(c2)C(=O)N([C@@H](C)CO)C[C@H](C)[C@@H](CN(C)C(=O)CN(C)C)O3)c1 | / | 1 | 0 | / | /
CC(=O)N1CC2(C1)[C@H](c1ccc(-c3cccc(F)c3)cc1)[C@H](CO)N2CC1CCCC1 | / | -38 | 0 | / | /
O=C(Nc1ccccc1)C1CCCN(C(=O)c2ccc(Cl)cc2)C1 (centres undefined) | 0 | / | 43* | -7 | -3
CCC(CO)NCC#Cc1ccccc1 (centres undefined) | 0 | 8 | 44* | -4 | -2
CCCN(C)C[C@@H]1OCCCC[C@@H](C)Oc2ccc(NS(=O)(=O)c3ccc(F)cc3)cc2C(=O)N([C@H](C)CO)C[C@@H]1C | / | 8 | 0 | / | /
CC(=O)Nc1ccc(C(=O)OCC(=O)NCc2ccc3c(c2)OCO3)cc1 | 0 | 1 | 43* | 1 | 5
CN(C)C=Nc1ncc2c3ccccc3n(CCN(C)C)c2c1C#N | 5 | / | / | -147 | -46
CC1(C)CC(=O)C2=C(C1)OC(N)=C(C#N)C2c1ccccc1 (centres undefined) | 0 | 0 | / | -6 | -1
CN1CCN(C(=O)C[C@H]2C=C[C@H](NC(=O)Nc3ccccc3F)[C@@H](CO)O2)CC1 | / | 1 | 0 | / | /
O=C(NCc1ccccc1)NCc1cccs1 | 0 | 16 | 43* | -3 | -1
Clc1ncnc2scc(-c3ccccc3)c12 | 1 | / | / | 7 | -4
COc1ccc(S(=O)(=O)N2CCc3ccccc3C2)cc1OC | -1 | -3 | 1 | 21* | 4
CCOC(=O)C1(C)CCCN(C(=O)c2ccccc2)C1 (centres undefined) | 0 | 7 | 0 | 4 | 6
COC(=O)C1=C(C)NC(=O)NC1c1ccco1 (centres undefined) | 0 | 16 | 43* | 2 | 0
COc1ccc(CN(C(=O)c2nsc(Cl)c2Cl)C(C(=O)NC2CCCC2)c2ccc(OC)cc2)cc1 (centres undefined) | 0 | 1 | 43* | -5 | -4
O=C(COC(=O)COc1cccc2ccccc12)NCC(F)(F)F | 0 | -3 | 43* | 4 | 1
COc1ccccc1S(=O)(=O)N[C@@H]1CC[C@H](CC(=O)NCc2cc(F)cc(F)c2)O[C@H]1CO | / | -1 | 0 | / | /
SMILES | proKLK7 act | rRNA inh HTS | FGF22 binding | ADAM10 inh | ADAM17 inh
Cc1ccc(-n2c(CCC(=O)O)ccc2-c2cccs2)cc1 | 0 | -28* | 0 | -34 | -13
COC(=O)c1ccccc1N=Nc1c(C)noc1C | 0 | -28* | 0 | -1 | -2
Cc1ccc(CN2CCN(Cc3cn(C)nc3C)CC2CCO)o1 (centres undefined) | 0 | 13 | 43* | 3 | -1
O=C(O)C(F)=C1c2ccccc2-c2ccccc21 | 0 | -30* | 0 | 2 | -2
Cc1ccc2sc(N(CCCN(C)C)C(=O)c3ccc(S(=O)(=O)N(C)Cc4ccccc4)cc3)nc2c1C | -2 | -57 | 0 | 8 | 4
CC(=O)NNC(=O)c1sc(=S)n2c1[nH]c(=O)c1sccc12 | 1 | 5 | 43* | -5 | 0
C=CCN1C(=O)C(CC(=O)Nc2ccc(OCC)cc2)N(Cc2ccccn2)C1=S (centres undefined) | 0 | -13 | 1 | 3 | -3
COCC(=O)N1C[C@H](C)[C@@H](OC)CN(C)C(=O)c2cc(NC(=O)c3ccc(OC)cc3)ccc2OC[C@@H]1C | / | 3 | 0 | / | /
CCC(=O)N(C)C[C@@H]1Oc2ncc(-c3ccc(F)cc3)cc2C(=O)N([C@H](C)CO)C[C@@H]1C | / | -1 | 0 | / | /
COc1ccc2c3c(n(C)c2c1)[C@@H](CO)NCC31CCN(C(=O)CC2CC2)CC1 | / | 2 | / | / | /
Nc1nn(-c2ccccc2)c(N)c1N=Nc1ccccc1F | 0 | -37* | 0 | 8 | 2
O=C(O)[C@@H]1[C@@H](CO)[C@@H]2Cn3c(ccc(-c4cncnc4)c3=O)[C@@H]2N1C(=O)C1CCCC1 | / | 4 | / | / | /
Cc1ccc(C(=O)CNc2cccc([N+](=O)[O-])c2)cc1 | 0 | 14 | 43* | 2 | -1
CCc1ccc(/C=C2\SC(=S)N(CCCC(=O)NCCCN3CCOCC3)C2=O)cc1 | 0 | -27* | 0 | -8 | -3
CC(C)NC(=O)N(C)C[C@@H]1Oc2ccc(N(C)C)cc2CC(=O)N(C)C[C@@H]1C | / | 0 | / | / | /
O=C(CN1CCOCC1)N[C@H]1CC[C@@H](CCn2cc(C3CCCCC3)nn2)O[C@H]1CO | / | 1 | 0 | / | /
C=CCC[C@H](Cc1ccc(F)cc1)C(=O)OC[C@@H](NC(=O)[C@@H](CC=C)CC(=O)N[C@@H](CO)Cc1ccccc1)C(C)(C)C | 0 | 12 | 6.2* | 20* | 8
CO[C@@H]1CN(C)C(=O)c2cc(NC(=O)c3ccccc3)ccc2OC[C@@H](C)N(C)C[C@@H]1C | / | 2 | 0 | / | /
COc1ccc(/C=N/NC(=O)c2c(C)nnn2-c2nonc2N)cc1OC | 0 | 8 | 43* | -6 | -2
O=C(OCc1c(-c2ccccc2)ncc2ccccc12)c1cccs1 | 0 | -21* | 0 | 3 | -4
CC(C)C[C@H](NC(=O)c1[nH]cnc1C(=O)N[C@@H](Cc1ccccc1)C(=O)OCc1ccccc1)C(=O)OC(C)(C)C | 0 | 7 | 0 | 17 | 3
Cc1cc(C)n(C(=O)c2ccc([N+](=O)[O-])cc2N)n1 | 0 | 17 | 43* | 7 | 0
CC(C)(C)c1cc(OC(=O)C2CCCC2)ccc1O | 0 | 14 | 0 | 10 | 1
